# Assay outcomes deposited in PubChem by National Center for Advancing Translational Sciences (NCATS).
# Lassa entry inh = blocks Lassa virus binding to or entry into cells; Potency, µM (series often up to 37.9 µM), for inactives: at the top dose activity change, negative = inhibition, most hits filed as inhibitors; 300,000 compounds, 1.2% hits; Lassa virus pseudotype entry inhibition, cell reporter; calls by dose curve; tested in HEK293 cells; also: potency is read from the fitted curve at half-maximal effect; nearly all actives have a fitted effect of over 50% in size
# Marburg entry inh = blocks Marburg virus binding to or entry into cells; AID 540276; 300,000 compounds, 1.8% hits; Marburg virus pseudotyped entry inhibition, cell reporter; Potency, µM (doses to about 37.8 µM), for the others: top-dose activity change, negative = inhibition, actives largely listed as inhibitors; calls by dose curve; tested in HEK293 cells; also: potency is read from the fitted curve at half-maximal effect
# HCV inhibitor = inhibitors of hepatitis C virus infection; Huh7.5.1 HCVcc-Cre infection, luciferase reporter, 44 h; Potency, µM (titrated, usually from 41.8 µM), without a hit: top-dose activity change, negative = inhibition, actives largely listed as inhibitors; 340,000 compounds, 3.4% hits; AID 651820; active = well fitted inhibition curve with a large enough effect; inconclusive = small, poorly fitted or top-dose-only effect, or another doubt; inactive = no such curve, though single readings can be large or run the other way; also: potency is read from the fitted curve at half-maximal effect
#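 Cells seeded at 1,000/well and cultured 4 h, then compounds added followed by HCVcc-Cre virus (~0.5 moi). After 44 h further culture, luciferase substrate was added, plates held 15 min at room temperature, and luminescence read for 15 sec.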
# HCMV antiviral = inhibitors of human cytomegalovirus; HFF cells, HCMV-luciferase reporter, 72 h; active compounds read low; activity change, negative = inhibition, % at 57.5 µM; 410,000 compounds, 4.5% hits; AID 1259415; in the data active = activity change below about -60%; inconclusive = no clear call, values can overlap the other calls; inactive = above about -39%
#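 Luciferase read-out from HCMV-luciferase-infected HFFs (MOI 1 PFU/cell) 72 h post infection at 37C; compounds added after 16 h cell attachment; activity normalized between buffer-only basal and Salinomycin (10uM) inhibitor controls.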
# FMDV inh = blocks foot and mouth disease virus. FMDV antiviral cell-based qHTS. Potency, µM (top dose mostly 57.9 µM), for the others: at the top dose activity change, negative = inhibition, most hits filed as inhibitors. 410,000 compounds, 1.2% hits; calls by dose curve; tested in HEK293T cells; also: read-out not given here; potency is read from the fitted curve at half-maximal effect; nearly all actives have a fitted effect of over 45% in size
# The depositor's hits bear a star; ? = inconclusive; . = no result shown; ! = a repeat was not active; [ ] = remark or other dose. The list is not random: actives were taken first. Their share in the collection is about 7.9%. % is scaled to controls: 0 for no effect and ±100 for the full control effect.
SMILES,Lassa entry inh,Marburg entry inh,HCV inhibitor,HCMV antiviral,FMDV inh
Cc1ccc(-c2nnc(N3CCN(C(=O)COc4ccccc4)CC3)c3ccccc23)cc1,?,?,13µM*,?,?
CCOC(=O)c1cc2c(ccn2C)n1CC(=O)N(Cc1ccccc1)c1ccc(F)cc1,?,?,10%,-32,7%
Clc1cccc(-c2ccc(-c3nc4ccccn4c3NCc3ccccc3)cc2)c1,.,.,14µM*,-80*,-21%
NC(=O)[C@@H]1CCCN1C(=O)CC1(c2cccc(F)c2)CC(=O)N(C2CCCC2)C1=O (stereo not given in full),.,.,.,.,-14%
CCCOc1ccc(OC(=O)c2ccc(-c3ccc(CCC)cn3)cc2)cc1,0%[46.1 µM],.,.,-31,-15%
Cc1cc(N/N=C/c2ccc(F)cc2)nc(-n2nc(C)cc2C)n1,?,?,2µM*,-96*,0%
Brc1ccc2c(c1)-c1ccccc1C1=NCCN12,.,.,.,-69*,?
COc1ccc(CNC(=O)CN2CCN(c3cccc(C)c3C)CC2)cc1,?,0%[46.1 µM],3.2µM*,16,-23%
C=CCS(=O)(=O)c1nc2ccccc2s1,?,-31%,?,-97*,?
COc1cc2c(ccc3c4cc(OC)c(OC)cc4c[n+](C)c23)cc1O,-25%,?,?,-100*,10%
Cc1cc(C)c(C(=O)CC(=O)c2ccccc2Cl)c(O)c1,-11%,?,-9%,-70*,57%
COc1ccc(C)cc1NC(=O)c1ccccc1NS(=O)(=O)c1ccc(Cl)s1,.,.,?,-61*,-25%
COc1ccc(-c2nc3ccccn3c2NCc2ccc3c(c2)OCO3)cc1,15%,-8%,-21%,43,14%
C[C@H](NC(=O)c1nc[nH]c1C(=O)NCc1ccc(CNC(=O)OC(C)(C)C)cc1)c1ccccc1,.,.,7.1µM*,-14,32µM*
COc1ccc(-c2ccc(C(C)=O)cc2)cc1[C@H]1[C@H]2C=CC[C@@H](C)[C@@H]2C(=O)N1Cc1ccccc1,.,.,?,-90*,9%
CCOC(=O)c1c(NC(=O)C2=C(C)NC(=S)NC2c2ccc(F)cc2)sc(C)c1C (stereo not given),?,-40%,8.9µM*,-14,-16%
COc1ccc(C2=Nn3c(nnc3-c3ccccc3OC)SC2)cc1OCC1CC1,.,.,.,-84*,?
Cc1c(C(=O)OCc2ccccc2)[nH]c2c1C(=O)CC(c1ccc(Cl)cc1)C2 (stereo not given),-10%[46.1 µM],-30%[46.1 µM],.,-69*,-11%
CCOc1ccc(NC(=O)n2ncc3c(C)cccc32)cc1,.,.,-12%,75,75%
O=C(Nc1ccc2nc(SCCOc3ccccc3Cl)sc2c1)c1ccc2c(c1)OCO2,-9%[46.1 µM],-2%[46.1 µM],.,-27,?
COC(=O)c1c(NC(=O)Cc2cccs2)sc(C)c1C,10%,-20%,11µM*,12,-8%
COc1cccc(NC(=O)[C@@H]2CC(=O)n3cnnc3S2)c1,.,14%,.,.,.
O=C(Nc1nccs1)c1cc2c(s1)CCCCC2,?,?,-19%,-64*,8.9µM*
CC(C)(C)C1=CC(O)(c2ccccc2)C=C(C(C)(C)C)C1=O,.,.,?,-60*,?
C[n+]1c(-c2ccccc2)cc(CCCCc2cc(-c3ccccc3)[n+](C)c(-c3ccccc3)c2)cc1-c1ccccc1,-19%,?,?,-98*,?
SMILES,Lassa entry inh,Marburg entry inh,HCV inhibitor,HCMV antiviral,FMDV inh
C#CCN1C(=O)CC[C@@]23C1=NC(C(=O)OC)=C(C(=O)OC)[C@@H]2N(Cc1ccccc1)c1ccccc13,.,-20%[14.2 µM],.,.,.
COC(=O)/C(C#N)=C/c1c(N2CCN(c3ccccc3)CC2)nc2ccccn2c1=O,18%[46.1 µM],-29%[46.1 µM],-1%,.,11%
O=C(O)c1ccc(-n2c(=O)c3ccccc3c3ccccc3c2=O)cc1,4%[46.1 µM],-4%[46.1 µM],8%,-26,35µM*
NC1(C(=O)O)CSSC1,?,?,?,-80*,-1%
O=c1oc(Cl)c(Cl)c2c1CCCC2,.,-28%,.,.,.
CC(=O)c1cc2c(cc1NC(=O)Cn1nc(-c3ccc(C)cc3)ccc1=O)OCO2,-19%,?,11µM*,-16,-4%
O=C(N/N=C/c1cc([N+](=O)[O-])ccc1O)c1cc(-c2ccccc2)nc2ccccc12,8.9µM*,2.5µM*,?,-100*,-28%
COc1cc(-c2nc(-c3ccccc3)c(-c3cc([N+](=O)[O-])ccc3C)[nH]2)cc(OC)c1OC,?,?,13µM*,-73*,-25%
Cc1nnc(C)c2c(C)n(-c3ccc(Cl)c(N)c3)c(C)c12,-1%[46.1 µM],?,?,-24,-22%
CCOc1cc(/C=N/NC(=O)COc2ccc(C)cc2)ccc1OC(=O)c1cccs1,?,16%,2%,-32,.
CCCc1nc2ccc(C(=O)OC)cn2c1Cc1ccccc1OC,.,.,.,18,.
COc1ccc(Br)cc1C(=O)Nc1ccccc1N1CCN(C(=O)c2ccccc2)CC1,?,?,11µM*,?,0%
CC(C)NC(=NCc1ccc(Cl)cc1Cl)Nc1ccccc1,.,.,?,-101*,-30%
NNC(=O)c1[nH]c2ccc(Br)cc2c1-c1ccccc1,?,?,4%,-96*,-24%
COc1ccccc1C(=O)N[C@@H]1c2ccccc2C2(CCN(Cc3cnn(C)c3C)CC2)[C@H]1O,.,.,.,.,4%
O=C(COc1ccccc1Cl)Nc1ccc2nc(SCC(=O)N3CCOCC3)sc2c1,3%[46.1 µM],?,.,-35,?
Cc1ccccc1Cn1cnc2c(cnn2C(C)(C)C)c1=O,?,-5%,?,6,0%
Cc1cccc(OCC(=O)NCC2(N3CCN(C)CC3)CCCCC2)c1C,-22%[46.1 µM],?,.,?,-5%
O=C(Nc1ccc2oc(-c3cccnc3)nc2c1)c1ccc(-c2ccc(OC(F)(F)F)cc2)o1,-12%[46.1 µM],.,.,-9,-30%
COc1ccccc1-n1cc(CN2CCOc3ccc(CN4C[C@@H](C)O[C@@H](C)C4)cc3C2)cn1,.,.,.,.,-22%
O=C1C=C2C=C[C@@H]3CC2(O1)[C@H]1CCCCN31,.,.,?,-94*,?
CC1Cc2ccccc2N1c1ncnc2c1nnn2Cc1ccccc1 (stereo not given),-27%,?,11µM*,?,-26%
COCCN1C(=O)C2=C(C1=O)C1N(C)c3ccccc3[C@@]13C[C@@H](CO)N(C(=O)c1ccc(Br)cc1)C3=N2 (stereo not given in full),?,-7%[14.2 µM],.,.,.
COc1ccc(OC)c(-c2nnc3n2N=C(c2ccc(OC)c(OC4CCCC4)c2)CS3)c1,.,.,.,-88*,?
C=CCn1c(O)c(C=Nc2c(C)n(C)n(-c3ccccc3)c2=O)c(=O)[nH]c1=O,.,.,18%,34,-14%
CCn1c(-c2ccccc2F)nc2cc(C(=O)N3CCCC(CO)C3)cc(NC(C)=O)c21 (stereo not given),.,.,.,.,5%
Cc1cc(N2CCN(C(=O)c3ccco3)CC2)nc(-c2ccccc2)n1,11µM*,?,?,17,-3%
c1ccc2c(C[C@@H]3CNCCN3CC3CCCCC3)cccc2c1,.,.,?,-63*,-17%
CC(=O)Nc1ccc(S(=O)(=O)NC(C)C(=O)NCC(c2ccco2)N2CCCCC2)cc1 (stereo not given),.,.,18%,0,0%
